Assay outcomes: PubChem, Buhrlage Lab, Dana-Farber Cancer Institute and Novartis Institutes for BioMedical Research (Cambridge, Mass)
An excerpt weighted towards active compounds, which were near 13% of everything screened.
USP8 block: inhibitors of human USP8 deubiquitinase. purified USP8, Ub-rhodamine cleavage fluorescence, 30 min. inhibition, % at 20 µM. 4.2% of 47,000 active. AID 1645853
USP17 block: inhibitors of human USP17 deubiquitinase; A8MUK1; purified USP17, Ub-rhodamine cleavage fluorescence, 3 h; inhibition, % at 50 µM; 6.5% of 47,000 active
USP28 inh: blocks human USP28 ubiquitin-rhodamine cleavage | 3% of 47,000 active | inhibition, % at 25 µM | AID 1645857 | Q96RU2 | purified USP28, Ub-rhodamine cleavage fluorescence, 30 min
USP30 block: blocks human USP30 ubiquitin-rhodamine cleavage | inhibition, % at 25 µM | 5.3% of 47,000 active | AID 1645860 | purified USP30, Ub-rhodamine cleavage fluorescence | Q70CQ3
Each line names hits and unclear results; the compound was inactive in the other large screens. Rule as the data show it: active = inhibition above about 30%; inactive = the rest.

Cc1cccc(NC(=O)c2ccc3c(c2)N(S(C)(=O)=O)CC3)c1	none
Cc1ncnc2nc[nH]c12	none
CN1CCN(c2ccc(-c3nc(-c4ccc(F)cc4)no3)nn2)CC1	none
CCc1cccc(CC)c1NC(=O)COC(=O)c1cc2cccc(OC)c2oc1=O	USP8 block 61.9, USP17 block 89.8, USP30 block 39.3
Cc1ccccc1CN1C[C@@H]2c3nc(NCC4CC4)ncc3CS(=O)(=O)[C@@H]2C1	USP8 block 35
COc1ccc(CCNC(=O)Cn2c(=O)n(CCCC(=O)NC3CCCC3)c(=O)c3cc(Cl)ccc32)cc1OC	USP30 block 37
O=C(Nc1cc(F)ccc1F)c1ncoc1-c1ccco1	none
O=C(Cn1c(=O)n(CCCC(=O)N2CC=C(c3ccccc3)CC2)c(=O)c2ccccc21)NCCC1=CCCCC1	USP17 block 52
CC(=O)Nc1ccc(C(=O)NC2CCN(c3cc(-c4ccc(F)cc4)[nH]n3)C2)cc1 (stereo unspecified)	none
COc1ccc(CCC(=O)Nc2ccc3c(c2)Sc2ncccc2C(=O)N3C)cc1	USP28 inh 55
COc1ccc(NC(=O)Nc2ccc3nc4n(c(=O)c3c2)CCCC4)cc1OC	USP28 inh 31
O=C(NCCc1ccccc1Cl)c1oc(=O)c2ccccc2c1-c1ccccc1	USP30 block 44
Cc1ccc(C(C(=O)NCc2ccc3c(c2)OCO3)N(C(=O)c2ccc3c(c2)OCCO3)C2CCCC2)cc1 (stereo unspecified)	USP8 block 47, USP17 block 49
COc1cc2ccccc2cc1C(=O)Nc1cccc(C)c1C	USP17 block 56.9 (no result: USP28 inh, USP30 block)
O=C(Cc1ccc(-n2c(=O)c3ccccc3n(CC(=O)NCCC3=CCCCC3)c2=O)cc1)NCCc1ccccc1	none
Cn1c(O)c(C2=Nc3ccccc3SC(c3ccc(Cl)cc3)C2)c(=O)n(C)c1=O (stereo unspecified)	none
Cc1ccccc1NC(=O)C1CCCN(S(=O)(=O)Cc2ccccc2)C1 (stereo unspecified)	USP17 block 32
COc1cccc(S(=O)(=O)N2C3CCC2COC3)c1	none
CCOc1cccc(C(=O)N2CCCC(c3nc4ccccc4[nH]3)C2)c1 (stereo unspecified)	none
COc1ccc(-c2nc(-c3ccc(OC)cc3)c(S(=O)(=O)CC(=O)Nc3ccc(F)cc3)[nH]2)cc1	USP30 block 30
Cc1cccc(C)c1NC(=O)c1ccn(COc2ccccc2)n1	USP28 inh 36.0
O=C1C(O)=C(c2ccccc2)C2CCCN12 (stereo unspecified)	USP30 block 32
CCN(C(=O)c1cc2c(Cl)nc3ccccc3c2s1)c1ccccc1F	USP30 block 71.2
COc1ccc(Cl)cc1NC(=O)CSc1ncnc2nc[nH]c12	USP8 block 74.0, USP28 inh 43.4, USP30 block 33.1
Cc1ccc(S(=O)(=O)N[C@@H](C(=O)N2CCC(C(=O)N[C@@H](Cc3ccccc3)C(=O)O)CC2)C(C)C)cc1	none
COc1ccc(C(=O)[C@@H]2[C@H](C(=O)OC(c3ccccc3)c3ccccc3)N3c4ccccc4C=CC3[C@@]23C(=O)Nc2ccccc23)cc1OC (stereo partly specified)	none
COc1ccccc1OCC(=O)NCc1cc(-c2ccc(F)cc2)on1	none
Cc1ccc(NC(=O)c2cc(C3CC3)on2)cc1	none (no result: USP28 inh, USP30 block)
Cc1cccc(OCC(=O)NCc2cc(-c3ccccc3F)on2)c1	USP17 block 42, USP30 block 42
O=c1c2ccsc2nc2n1CCN(Cc1cccc(F)c1F)CC2	none
COc1cc(C(=O)N(Cc2cccs2)c2ccccn2)cc(OC)c1OC	none
COc1cccc(C2C3=C(NCCN=C3c3ccccc3)C(=O)N2c2ccccc2)c1 (stereo unspecified)	none
COc1ccc(-c2nc(C(N)=O)c3[nH]c(=O)n(-c4ccc(OC)c(OC)c4)c3n2)cc1	none
COc1cnc(SCc2ccc(Cl)cc2)[nH]c1=O	none
COc1ccc(CC(=O)Nc2ccccc2-c2nc3ccccc3[nH]2)cc1OC	USP17 block 76.1, USP30 block 50.1
Cc1ccc(S(=O)(=O)N2CCCN(C(=O)c3oc4ccccc4c3C)CC2)cc1	USP30 block 33
COc1ccccc1CNC(=O)CCC(=O)Nc1ccc2nc(N3CCN(C)CC3)cc(C)c2c1	none
Cc1cccc(C(=O)N2c3ncnn3C(c3ccccc3)CC2c2ccccc2)c1 (stereo unspecified)	none
COc1ccc(C2=Nc3ccccc3SC(c3ccccc3)C2)cc1 (stereo unspecified)	USP8 block 41.3
Cc1ccc(-c2cc(C(=O)Nc3ccc(S(N)(=O)=O)cc3)[nH]n2)c(O)c1	USP17 block 39, USP28 inh 48, USP30 block 32
COc1cc(CCC(=O)NC2CCCCC2)cc(OC)c1OC	none
COc1ccc(CCN2CCC(N(CC3CC3)C(=O)c3cccnc3)CC2)cc1	none
O=C(Cn1c(=O)n(CC(=O)NC2CCCC2)c(=O)c2ccccc21)Nc1ccc(Br)cc1	USP17 block 38, USP30 block 41
COc1ccc(NC(=O)CSC2=NC3(CCCCC3)Nc3ccccc32)c(OC)c1	none
COc1ccccc1C(NC(=O)c1cnn(C)c1)c1nccn1C (stereo unspecified)	none
COc1ccc(-c2nc3ccccc3o2)cc1NC(=O)Cc1ccc(OC)c(OC)c1	none
O=C(C(Sc1ccccc1)c1ccccc1)N1CCN(c2cccc(C(F)(F)F)c2)CC1 (stereo unspecified)	USP30 block 30.7 (no result: USP17 block)
COc1ccc(C)cc1NC(=O)C(NS(=O)(=O)c1ccc2c(c1)CCN2C(C)=O)C(C)C (stereo unspecified)	USP30 block 54
O=C(Nc1ccccc1-c1nc2ccccc2o1)C1COc2ccccc2O1 (stereo unspecified)	none
COc1ccc2nc(NC(=O)c3cc4ccc5cccnc5c4[nH]3)sc2c1	USP8 block 79.9
Cc1ccc(NC(=O)c2ccccc2)c(=O)n1CC(=O)N1CCN(c2ccccc2F)CC1	USP30 block 30 (no result: USP17 block)
CC(C)c1nc2sc3c(SCC(=O)N(c4ccccc4)c4ccccc4)ncnc3c2c2c1COC(C)(C)C2	USP30 block 31.9
O=C(/C=C/c1ccco1)c1cccc([N+](=O)[O-])c1	USP8 block 50, USP17 block 83, USP28 inh 46
COc1ccc(OC)c(C(=O)C2C(C(C)=O)N3c4ccccc4C(C)=CC3C23C(=O)Nc2ccccc23)c1 (stereo unspecified)	none (no result: USP28 inh, USP30 block)
O=C(CCCn1c(=O)[nH]c2ccccc2c1=O)N1CCN(c2ccc(Cl)cc2)CC1	USP30 block 41
NS(=O)(=O)c1ccc(NC(=O)c2ccc3ncsc3c2)cc1	none
O=c1cc(CN2CCN(Cc3cccc(F)c3)CC2)cc[nH]1	none (no result: USP17 block)
CC1CCCCN1CCCNC(=O)c1ccc(N2CCc3ccccc32)s1 (stereo unspecified)	USP28 inh 56
Cc1nccc(N2CCC(c3c(C(=O)N(C)C)sc4nccnc34)CC2)n1	USP30 block 30.4
CCc1noc(-c2c(C)cc(C)n2CC(=O)NCc2ccc(Cl)cc2)n1	USP30 block 39
O=C(Nc1cc(F)c2nc(N3CCOCC3)ccc2c1)C1CCCC1	USP8 block 56.6
